Experiment [1] can be described thus: reducers of endogenous Her2 protein level, primary screen, SKBR3 breast tumor cells, AlphaScreen, ATP viability (AID 461;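 active = Her2 level under about 52% in both replicate screens, with viability over 70% of control, limit read from the data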;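 as to Her2 level: lower value means less Her2 protein in the cells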;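 as to viability: percent of carrier control wells set as 100% viability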). To be noted: 18-24 h, measured here: SKBR3 viability, ATP luminescence, at 10 µM.
Experiment [2] deals with Receptor tyrosine-protein kinase erbB-2 (Homo sapiens) (UniProt P04626). The description is as above. To be noted: 18-24 h, at 10 µM, stronger effect = lower value.
A short description of experiment [3]: SK-BR-3 cell growth inhibitors, pilot screen, 24 h, human (AID 572;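 active = viability at or below 10% of carrier control in both of two separate runs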;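 also: compound exposure lasted between 18 and 24 h rather than exactly 24 h; 100% = carrier-treated control wells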). To be noted: SK-BR-3 viability, CellTiter-Glo luminescence, at 10 µM, stronger effect = lower value.
The nature of experiment [4]: HUVEC growth inhibition – cell-based, human, primary screen (AID 575;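 active = viability at or below 30% in both replicate assays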;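 also: 100% = median of untreated cell wells with 0.1% DMSO on each plate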). The conditions noted are these: HUVEC proliferation, CellTiter-Glo luminescence, 72 h; at 10 µM; stronger effect = lower value.
The nature of experiment [5]: growth inhibitors of H69AR lung tumor, primary screen, human, duplicate replicates (AID 580;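 active = viability at or under a set limit in both replicates, limit being median viability minus 3 SD, cut at about 48% in these data, passing the limit was not always enough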;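 also: 100% = mean luminescence of untreated wells and 0% = no signal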). To be noted: H69AR lung tumor cells viability, ATP luminescence, 72 h; at 10 µM; stronger effect = lower value.
Experiment [6] is described as follows: reversal of MRP1-mediated doxorubicin resistance, pilot screen, H69AR cells, doxorubicin co-treatment (AID 601;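 active = viability loss from added drug above about 55%, and viability with drug at most 40%, in both replicates, limit read from the data, passing the limit was not always enough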). The conditions noted are these: CellTiter-Glo, 72 h, at 10 µM; for differential viability (reversal): stronger effect = higher value.
Experiment [7] can be described thus: 384-well plate pilot, post-Golgi transport modulator project, inhibition of yeast transport mutant growth (AID 636; in the data active = inhibition above about 31%). The conditions noted are these: absorbance 615 nm, about 18 h, stronger effect = higher value.
Experiment [8] can be described thus: growth suppression of yeast trafficking mutant, preliminary HTS, modulators of trafficking downstream of Golgi apparatus project, 1536-format plate, OD 615 nm (AID 637; in the data active = inhibition above about 30%). To be noted: yeast transport mutant growth, absorbance 615 nm, 18 h; stronger effect = higher value.
The nature of experiment [9]: OD615 S. cerevisiae growth inhibition, permissive medium, pilot counter-assay, permissive growth control for S. cerevisiae lifespan shortening project (AID 705;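 active = growth inhibition above 25% in both replicates, a cutoff set 3 SD above the mean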). To be noted: OD615, 24 h, at 10 µM, stronger effect = higher value.
Experiment [10] can be described thus: Restrictive medium S. cerevisiae growth inhibition, OD615, pilot screen of yeast lifespan reduction project, restrictive growth control (AID 706;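 active = growth inhibition above a set limit, 3 SD over mean compound inhibition, in both replicates, cut at about 43% in these data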;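 also: modified DeaD lifespan yeast strain shifted to restrictive glucose medium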). To be noted: OD615, 48 h, at 10 µM, stronger effect = higher value.
A short description of experiment [11]: viability gain of MRP-1-high H69AR cells under doxorubicin, pilot screen, MRP-1 activator project, CellTiter-Glo, duplicate (AID 807;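 active = viability increase at or above a cutoff of the median across tested compounds plus 3 SD, cut at about 8.5% in these data, passing the limit was not always enough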;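 also: compound pretreatment 18-22 h then 72 h combined with doxorubicin; 0% = doxorubicin alone and 100% = vehicle without doxorubicin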). The conditions noted are these: H69AR viability with doxorubicin, CellTiter-Glo luminescence; at 10 µM; stronger effect = higher value.
A short description of experiment [12]: growth suppression of beta-catenin knockout HCT116, pilot screen, human colon tumor cells (AID 823;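 active = cell viability at or below a set limit in both duplicate runs, the limit being the all-compound median minus 4 SD, cut at about 23% in these data, passing the limit was not always enough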;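 also: 0% = wells killed by 20 µM Hyamine and 100% = untreated DMSO cell wells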). To be noted: CellTiter-Glo, 60 h, at 10 µM, stronger effect = lower value.
Experiment [13] in a line: growth suppression of PTEN-deleted HCT116, pilot screen, cell-based, HCT116 clonal line, CellTiter-Glo (AID 824;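 active = viability at or below 27.92% in each of two runs, the all-compound median minus 4 SD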;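 also: 0% = 20 µM Hyamine control and 100% = vehicle cell control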). To be noted: 60 h, at 10 µM, stronger effect = lower value.
A short description of experiment [14]: inhibitors of the yeast RAM network, pilot screen, dse1pr::URA3 reporter, 5-FOA selection (AID 869).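 Also: 0% = DMSO wells with no growth and 100% = 10 µM 1-NA-PP1 with full growth; RAM network block rescues cells from 5-FOA so hits raise OD615 growth.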 The conditions noted are these: S. cerevisiae dse1pr::URA3 5-FOA growth, OD615, 2 d; at 10 µM; stronger effect = higher value; strain carries analog-sensitive mutant Cbk1 kinase.
A short description of experiment [15]: RAM signaling pathway blockade in yeast – S. cerevisiae, Pdr1DBD-CYC8 efflux-inhibited sensitized strain, primary screen (AID 1298;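 active = RAM network inhibition above 8.4% in each of two replicates, 3 SD over the compound average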;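 also: 0% = DMSO untreated cells without growth and 100% = 10 µM 1-NA-PP1 full growth; higher means more yeast growth rescued from 5-FOA killing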). To be noted: S. cerevisiae cbk1-as DSE1-URA3 strain, 5-FOA growth OD615, 2 d; at 50 µM; stronger effect = higher value.
Where [16] appears, read: H69AR cells + 2 uM doxorubicin, measured here: viability with 2 uM doxorubicin, stronger effect = lower value.
Where [17] appears, read: H69AR cells, compound alone cytotoxicity.

The structures appear in SMILES notation. Results filed as inconclusive are left out. Activity calls are given as the source filed them.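 The calls were made as follows, unless noted: active = inhibition over a set limit, the all-compound mean plus 3 SD, in both replicate runs; inconclusive = over that limit in just one replicate run; inactive = at or under that limit in both runs.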

Sequence of Receptor tyrosine-protein kinase erbB-2 (Homo sapiens) (P04626 whole entry, looked up): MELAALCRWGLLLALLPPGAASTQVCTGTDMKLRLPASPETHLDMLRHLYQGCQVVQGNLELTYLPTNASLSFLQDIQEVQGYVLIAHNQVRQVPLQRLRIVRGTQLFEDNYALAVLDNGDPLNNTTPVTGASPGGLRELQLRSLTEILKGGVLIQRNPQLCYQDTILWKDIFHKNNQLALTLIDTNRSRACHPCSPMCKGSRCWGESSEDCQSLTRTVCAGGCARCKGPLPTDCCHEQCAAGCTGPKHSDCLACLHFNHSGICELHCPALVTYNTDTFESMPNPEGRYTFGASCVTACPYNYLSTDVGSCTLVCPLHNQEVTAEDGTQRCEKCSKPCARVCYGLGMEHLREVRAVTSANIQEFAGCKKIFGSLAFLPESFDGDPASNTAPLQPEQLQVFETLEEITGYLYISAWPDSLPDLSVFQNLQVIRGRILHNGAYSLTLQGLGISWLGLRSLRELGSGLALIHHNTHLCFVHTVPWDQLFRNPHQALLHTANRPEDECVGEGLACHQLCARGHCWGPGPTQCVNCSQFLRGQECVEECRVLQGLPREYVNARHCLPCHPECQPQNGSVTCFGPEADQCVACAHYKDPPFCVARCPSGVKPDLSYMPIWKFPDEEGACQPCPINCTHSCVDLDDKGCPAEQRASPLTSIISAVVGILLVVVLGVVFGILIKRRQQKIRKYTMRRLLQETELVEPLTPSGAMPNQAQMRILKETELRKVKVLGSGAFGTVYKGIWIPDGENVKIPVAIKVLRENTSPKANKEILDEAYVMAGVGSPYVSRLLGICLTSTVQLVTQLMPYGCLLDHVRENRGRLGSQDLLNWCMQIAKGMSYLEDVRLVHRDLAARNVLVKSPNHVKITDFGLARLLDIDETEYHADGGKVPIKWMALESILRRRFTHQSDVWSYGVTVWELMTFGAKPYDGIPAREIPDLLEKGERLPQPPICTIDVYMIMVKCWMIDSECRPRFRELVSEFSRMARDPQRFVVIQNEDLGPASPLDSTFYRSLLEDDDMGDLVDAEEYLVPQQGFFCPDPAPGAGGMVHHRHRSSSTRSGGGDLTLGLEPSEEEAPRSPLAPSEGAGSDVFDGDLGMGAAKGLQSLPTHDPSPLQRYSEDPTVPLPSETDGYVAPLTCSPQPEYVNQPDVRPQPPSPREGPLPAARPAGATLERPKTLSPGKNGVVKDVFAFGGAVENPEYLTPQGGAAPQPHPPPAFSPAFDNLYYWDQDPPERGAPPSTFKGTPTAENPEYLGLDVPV

Consider `O=C(OCN1C(=O)c2ccccc2C1=O)C1CCCCC1`, for which the viability is 82% in experiment [1]; 82% (inactive) in experiment [3]; 87.3% (inactive) in [4]; 87.6% (inactive) in experiment [5]; 100% in [6] (setting [16]); 87.6% in [6] (setting [17]). Also, the viability was 90.2% (inactive) in [12] and 91% (inactive) in [13]. Moreover, the Her2 level in experiment [2] is 97.5% (inactive). Also, in [6] (H69AR cells + 2 uM doxorubicin), the differential viability (reversal) is -12.9% (inactive). For the same compound, the inhibition in experiment [7] is 3.08% (inactive); in [8], -7.17% (inactive); in experiment [14], 1.03% (inactive). Also, the growth inhibition is 0.93% (inactive) in [9] and -9.12% (inactive) in experiment [10]. Further, the viability increase in experiment [11] was -2.19% (inactive). The RAM network inhibition in experiment [15] is 0.77% (inactive).

For the compound `Cc1c(C)n(C)c2ccc(C(=O)NCc3cccs3)cc12`, the viability in experiment [1] is 93.5%; in experiment [3], 93.5% (inactive); in experiment [4], 95.7% (inactive); in experiment [5], 90.7% (inactive); in [6] (setting [16]), 74.6%; in experiment [6] (setting [17]) it was 90.7%. Moreover, the viability in experiment [12] was 97.5% (inactive); in experiment [13], 96.8% (inactive). For the same compound, in experiment [2], the Her2 level is 87.5% (inactive). For the same compound, the differential viability (reversal) in experiment [6] (H69AR cells + 2 uM doxorubicin) is 16.1% (inactive). Moreover, the inhibition is -2.8% (inactive) in [7], -4.59% (inactive) in experiment [8] and 1.61% (inactive) in experiment [14]. Moreover, the growth inhibition was -23.4% (inactive) in [9] and 1.59% (inactive) in experiment [10]. Moreover, the viability increase in experiment [11] was 3.39% (inactive). Moreover, the RAM network inhibition in [15] was 0% (inactive).

On to `COc1ccccc1Oc1ccc(S(=O)(=O)N2CCOCC2)cc1S(=O)(=O)N1CCOCC1`, for which the viability was 86.5% in experiment [1]; 86.5% (inactive) in experiment [3]; 101% (inactive) in [4]; 83.6% (inactive) in [5]; 88.1% in experiment [6] (setting [16]); 83.6% in [6] (setting [17]). The values for the viability in [12] and in [13] were 93.6% (inactive) and 98.3% (inactive), respectively. The Her2 level in [2] was 121% (inactive). In [6] (H69AR cells + 2 uM doxorubicin), the differential viability (reversal) was -4.58% (inactive). The inhibition in experiment [7] is -0.77% (inactive); in [8] it was -6.67% (inactive); in experiment [14], 2.41% (inactive). Also, the results for the growth inhibition in experiment [9] and in experiment [10] were -16.4% (inactive) and -21.3% (inactive), respectively. Also, in experiment [11], the viability increase was -0.17% (inactive). The RAM network inhibition in [15] was 4.3% (inactive).

For `c1ccc(N2CCN(Cc3cn4cccnc4n3)CC2)cc1`, the viability was 98% in experiment [1]; 98% (inactive) in experiment [3]; 97.2% (inactive) in [4]; 97.6% (inactive) in [5]; 93.9% in [6] (setting [16]); 97.6% in experiment [6] (setting [17]). Besides, the viability is 98% (inactive) in [12] and 95.1% (inactive) in experiment [13]. The Her2 level in experiment [2] was 94% (inactive). In addition, the differential viability (reversal) in experiment [6] (H69AR cells + 2 uM doxorubicin) is 3.72% (inactive). Also, the inhibition in experiment [7] is -2% (inactive); in [8] it was -6.07% (inactive); in [14] it was 0.465% (inactive). For the same compound, the growth inhibition in [9] is -10.3% (inactive); in [10] it was -6.25% (inactive). For the same compound, the viability increase in experiment [11] is 1.38% (inactive). For the same compound, in [15], the RAM network inhibition was 6.85% (inactive).

In the case of `CCOc1ccc(N2CC(C(=O)Nc3ccccc3OC)CC2=O)cc1` (configuration not stated), the viability was 106% in experiment [1]; 106% (inactive) in [3]; 110% (inactive) in experiment [4]; 95.7% (inactive) in [5]; 86% in experiment [6] (setting [16]); 95.7% in experiment [6] (setting [17]). For the same compound, the viability in [12] and in [13] was 102% (inactive) throughout. Moreover, the Her2 level in [2] is 98% (inactive). The differential viability (reversal) in experiment [6] (H69AR cells + 2 uM doxorubicin) is 9.71% (inactive). Further, the inhibition in experiment [7] was -3.87% (inactive); in experiment [8], -3% (inactive); in experiment [14], 1.8% (inactive). In addition, the growth inhibition is -7.43% (inactive) in experiment [9] and -1.77% (inactive) in experiment [10]. In experiment [11], the viability increase is -1.73% (inactive). In experiment [15], the RAM network inhibition is 0.63% (inactive).

Consider `Cc1ccccc1Cn1ccc(NC(=O)c2onc(C)c2Cl)n1`, for which the viability in [1] was 107%; in experiment [3] it was 107% (inactive); in experiment [4], 93.6% (inactive); in experiment [5], 100% (inactive); in experiment [6] (setting [16]), 83.6%; in [6] (setting [17]), 100%. The viability in experiment [12] is 103% (inactive); in experiment [13] it was 91.2% (inactive). Besides, in experiment [2], the Her2 level is 106% (inactive). Further, the differential viability (reversal) in experiment [6] (H69AR cells + 2 uM doxorubicin) was 16.8% (inactive). The results for the inhibition in experiment [7], in experiment [8] and in experiment [14] were -4% (inactive), -4.17% (inactive) and 1.72% (inactive), respectively. For the same compound, the growth inhibition is -7.95% (inactive) in experiment [9] and 2.75% (inactive) in [10]. In experiment [11], the viability increase is 4.68% (inactive). Also, the RAM network inhibition in experiment [15] is 4.82% (inactive).

Values taken from PubChem BioAssay.
